# Assay results as given in PubChem BioAssay AID1259312 (Keith Lab, Institute of Cancer Science, University of …, 2017).
# About 200 (4.4%) of roughly 4,500 compounds were called active. Shown is part of a subset that was picked to be rich in actives. Unmarked numbers belong to inactive results.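 The calls were made as follows: active = cell survival measured by absorbance rises more than 2.5-fold over infected cells without compound; inactive = the rest.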
# Assay: survival after telomere uncapping, modulators, primary screen, cell-based (AID 1259312);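 also: virus expresses mutant telomerase RNA that uncaps telomeres and kills cells; compound added 2 days after infection so exposure lasts 3 days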
# Conditions: HCT116 + Ad-hTR-mut, MTT, 5 d; at 10 µM, hits give high values
row,SMILES,fold change
1,O=[N+]([O-])c1ccc(NCCO)c2ncccc12,2.89 (active)
2,COc1cc2c(cc1O)CCNC2C (stereo not given),4.6 (active)
3,COC(=O)Nc1nc2ccccc2[nH]1,-8.68
4,O=[N+]([O-])c1ccc(NCCO)c2cccnc12,-1.59
5,CCc1cc(CC)c(C=C(C#N)C#N)c(CC)c1,1.07
6,O=[N+]([O-])c1ccc(Cl)c2nonc12,-8.7
7,CC1CN(c2ccccc2[N+](=O)[O-])CCN1 (stereo not given),1.8
8,N#CC(C#N)=Cc1c2ccccc2cc2ccccc12,3.81 (active)
9,O=c1[nH]c(=O)n(Cc2ccco2)c(O)c1C=NCc1cccs1,inactive
10,CCOC(=O)c1c(NC(=O)C2C(C)(C)C2(C)C)sc2c1CCC2,-1.33
11,Cc1cc(C)[n+]2cc(Br)ccc2n1,1.21
12,N#Cc1c(/N=C/c2c(O)n(Cc3ccco3)c(=O)[nH]c2=O)sc2c1CCCC2,inactive
13,CCCCc1ccc(C=C(C#N)C#N)s1,-1.17
14,Clc1ccc2c(N3CCNCC3)ccnc2c1,-2.13
15,C[C@]12CC[C@H](O)C[C@@H]1CC[C@@H]1[C@@H]2CC[C@]2(C)C(=O)CC[C@@H]12,1.18
16,N/N=C(\N)c1nonc1N,3.99 (active)
17,O=[N+]([O-])c1ccc(N2CCNCC2)c2cccnc12,-1.29
18,COC(=O)C(N)CCCN=C(N)N[N+](=O)[O-] (stereo not given),-1.4
19,O=[N+]([O-])c1ccc(N2CCOCC2)cc1Cl,4.62 (active)
20,CC1(C)C(C(=O)Nc2cc(Br)c(Br)c(Br)c2)C1(C)C,-1.03
21,CN1CCN(c2ccc([N+](=O)[O-])cc2Cl)CC1,-1.02
22,COCc1c(C)cc(C)c(C=C(C#N)C#N)c1C,-1.04
23,Nc1nonc1-c1nn[nH]n1,-1.38

row,SMILES,fold change
1,CCc1nnc(NC(=O)CCl)s1,1.66
2,C[C@]12CC[C@H]3[C@@H](CC[C@]4(O)C[C@@H](O)CC[C@]34C=O)[C@@]1(O)CC[C@@H]2C1=CC(=O)OC1,-23.3
3,CCC1CN2CCC1CC2C(O)c1ccnc2ccc(OC)cc12 (stereo not given),1.15
4,COc1ccc(CC2NCCc3cc(OC)c(OC)cc32)cc1OC (stereo not given),-2.4
5,CCNc1nc(Cl)nc(NCC)n1,2.5 (active)
6,COc1cc2c(cc1OC)C(C)NCC2 (stereo not given),1.05
7,O=C(CCl)NCc1ccco1,1.2
8,O=C1C[C@@H]2OCC=C3CN4CC[C@]56c7ccccc7N1[C@H]5[C@H]2[C@H]3C[C@H]46,-1.27
9,CN1CCN(c2ccc([N+](=O)[O-])c3cccnc23)CC1,-1.27
10,CN1CCN(c2ccc([N+](=O)[O-])c(N3CCN(C)CC3)c2)CC1,-1.49
11,NC1(Cc2ccc(Cl)cc2)CC1,-2.29
12,CC(=O)OC1CCC2(C)C3CCC4(C)C(CC[C@]4(OC(C)=O)C(C)OC(C)=O)C3CC[C@H]2C1 (stereo not given in full),3.25 (active)
13,COc1cc2c(cc1OC)C13CCN4CC5=CCOC6CC(=O)N2C1C6C5CC43 (stereo not given),3.18 (active)
14,C#CCSc1nc2ccccc2c(=O)n1-c1ccccc1,-2.72
15,N#CC1=C(N)Oc2c(c(=O)oc3ccccc23)C1c1cccc2ccccc12 (stereo not given),-1.29
16,O=C(CCl)Nc1ccccn1,-1.43
17,CC1CN(c2ccc([N+](=O)[O-])c(N3CCOCC3)c2)CCN1 (stereo not given),-1.03
18,Nc1nonc1[N+](=O)[O-],1.03
19,CC1CN(c2ccc([N+](=O)[O-])cc2[N+](=O)[O-])CCN1 (stereo not given),2.15
20,CC1CN(c2ccc([N+](=O)[O-])c3cccnc23)CC(C)N1 (stereo not given),3.89 (active)
21,CCNCCNc1ccc([N+](=O)[O-])c2cccnc12,-2.62
22,Cc1cc(C)c(C)c(C=C(C#N)C#N)c1C,1.51
